The whole screen tested about 5,500 compounds, of which about 2,000 (36%) were called active. Inconclusive results (about 18%) are left out. Rule as the data show it: active = normalized growth mostly below about 0.91 (no sharp cut-off); inconclusive = no clear call, values can overlap the other calls; inactive = mostly above about 0.92. The list shows a part of the results.
Test: chemical genetic growth profiling, strain panel (AID 1159580);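 also: tested at 20 µM; growth read once vehicle control cultures reached saturation at 30 °C; 1 = growth at the plate median or of vehicle wells; lower values mean less growth of the strain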
Conditions: growth OD

Measured: normalized growth

Oc1c(Cl)cc(Cl)c2cccnc12
active: S. cerevisiae deletion strains, locus YJR066W, strain TOR1, hits give low values -0.00116 | S. cerevisiae deletion strains, locus YJR075W, strain HOC1, hits give low values 0.0672 | S. cerevisiae deletion strains, locus YKL009W, strain mrt4, hits give low values 0.092 | S. cerevisiae deletion strains, locus YKL068W, hits give low values 0.0598 | S. cerevisiae deletion strains, locus YKL085W, strain MDH1 (second series), hits give low values 0.057 | S. cerevisiae deletion strains, locus YKL085W, strain MDH1, hits give low values 0.057 | S. cerevisiae deletion strains, locus YKL160W, strain elf1, hits give low values 0.067 | S. cerevisiae deletion strains, locus YKL190W, strain CNB1, hits give low values 0.0458 | S. cerevisiae deletion strains, locus YKR001C, strain vps1, hits give low values 0.0676 | S. cerevisiae deletion strains, locus YKR026C, strain gcn3, hits give low values 0.0676 | S. cerevisiae deletion strains, locus YKR091W, strain srl3, hits give low values 0.0658 | S. cerevisiae deletion strains, locus YLL001W, strain dnm1, hits give low values 0.0628 | S. cerevisiae deletion strains, locus YLL026W, hits give low values 0.0652 | S. cerevisiae deletion strains, locus YLL041C, strain sdh2, hits give low values 0.0595 | S. cerevisiae deletion strains, locus YLR027C, strain aat2, hits give low values 0.0596 | S. cerevisiae deletion strains, locus YLR039C, strain RIC1, hits give low values 0.0746 | S. cerevisiae deletion strains, locus YLR058C, strain SHM2, hits give low values 0.0468 | S. cerevisiae deletion strains, locus YLR102C, strain apc9, hits give low values 0.0634 | S. cerevisiae deletion strains, locus YLR113W, strain HOG1, hits give low values 0.152 | S. cerevisiae deletion strains, locus YLR221C, strain rsa3, hits give low values 0.0659 | S. cerevisiae deletion strains, locus YLR258W, strain gsy2, hits give low values 0.0626 | S. cerevisiae deletion strains, locus YLR262C, strain YPT6 (second series), hits give low values 0.0862 | S. cerevisiae deletion strains, locus YLR262C, strain YPT6, hits give low values 0.0908 | S. cerevisiae deletion strains, locus YLR268W, strain sec22, hits give low values 0.0715 | S. cerevisiae deletion strains, locus YLR320W, strain mms22, hits give low values 0.0895 | S. cerevisiae deletion strains, locus YLR330W, strain CHS5, hits give low values 0.0519 | S. cerevisiae deletion strains, locus YLR342W, strain FKS1 (second series), hits give low values 0.0706 | S. cerevisiae deletion strains, locus YLR342W, strain FKS1, hits give low values 0.068 | S. cerevisiae deletion strains, locus YLR357W, strain rsc2, hits give low values 0.116 | S. cerevisiae deletion strains, locus YLR370C, strain arc18, hits give low values 0.0682 | S. cerevisiae deletion strains, locus YLR371W, strain rom2, hits give low values 0.0693 | S. cerevisiae deletion strains, locus YLR384C, strain iki3, hits give low values 0.0654 | S. cerevisiae deletion strains, locus YLR418C, strain cdc73, hits give low values 0.106 | S. cerevisiae deletion strains, locus YML016C, strain PPZ1, hits give low values 0.0467 | S. cerevisiae deletion strains, locus YML032C, strain rad52, hits give low values 0.0695 | S. cerevisiae deletion strains, locus YML120C, strain ndi1, hits give low values 0.0608 | S. cerevisiae deletion strains, locus YML124C, strain tub3, hits give low values 0.0633 | S. cerevisiae deletion strains, locus YMR058W, strain fet3, hits give low values 0.0638 | S. cerevisiae deletion strains, locus YMR078C, strain ctf18, hits give low values 0.0725 | S. cerevisiae deletion strains, locus YMR125W, strain sto1, hits give low values 0.0693 | S. cerevisiae deletion strains, locus YMR129W, hits give low values 0.0704 | S. cerevisiae deletion strains, locus YMR205C, strain PFK2, hits give low values 0.087 | S. cerevisiae deletion strains, locus YMR223W, strain ubp8, hits give low values 0.0733 | S. cerevisiae deletion strains, locus YMR231W, strain pep5, hits give low values 0.0731 | S. cerevisiae deletion strains, locus YMR263W, strain SAP30, hits give low values 0.057 | S. cerevisiae deletion strains, locus YMR307W, strain GAS1, hits give low values 0.101 | S. cerevisiae deletion strains, locus YNL067W, strain RPL9B, hits give low values 0.0516 | S. cerevisiae deletion strains, locus YNL071W, strain lat1, hits give low values 0.0698 | S. cerevisiae deletion strains, locus YNL128W, strain TEP1, hits give low values 0.0643 | S. cerevisiae deletion strains, locus YNL153C, strain GIM3, hits give low values 0.0512 | S. cerevisiae deletion strains, locus YNL183C, strain NPR1, hits give low values -0.00339 | S. cerevisiae deletion strains, locus YNL209W, strain ssb2, hits give low values 0.0648 | S. cerevisiae deletion strains, locus YNL233W, strain BNI4, hits give low values 0.0545 | S. cerevisiae deletion strains, locus YNL248C, strain rpa49, hits give low values 0.0607 | S. cerevisiae deletion strains, locus YNL250W, strain rad50, hits give low values 0.0707 | S. cerevisiae deletion strains, locus YNL271C, strain bni1, hits give low values 0.0672 | S. cerevisiae deletion strains, locus YNL298W, strain CLA4, hits give low values 0.0667 | S. cerevisiae deletion strains, locus YNL307C, strain MCK1, hits give low values 0.0744 | S. cerevisiae deletion strains, locus YNL322C, strain KRE1 (second series), hits give low values 0.0728 | S. cerevisiae deletion strains, locus YNL322C, strain KRE1, hits give low values 0.0468 | S. cerevisiae deletion strains, locus YNR049C, strain mso1, hits give low values 0.0631 | S. cerevisiae deletion strains, locus YNR052C, strain pop2, hits give low values 0.0629 | S. cerevisiae deletion strains, locus YOL006C, strain TOP1, hits give low values 0.108 | S. cerevisiae deletion strains, locus YOL147C, strain pex11, hits give low values 0.0586 | S. cerevisiae deletion strains, locus YOR001W, strain rrp6, hits give low values 0.072 | S. cerevisiae deletion strains, locus YOR061W, strain CKA2, hits give low values 0.045 | S. cerevisiae deletion strains, locus YOR069W, strain VPS5, hits give low values 0.046 | S. cerevisiae deletion strains, locus YOR070C, strain gyp1, hits give low values 0.0611 | S. cerevisiae deletion strains, locus YOR080W, strain dia2, hits give low values 0.0794 | S. cerevisiae deletion strains, locus YOR083W, strain WHI5, hits give low values 0.0648 | S. cerevisiae deletion strains, locus YOR106W, strain vam3, hits give low values 0.0647 | S. cerevisiae deletion strains, locus YOR136W, strain idh2, hits give low values 0.0779 | S. cerevisiae deletion strains, locus YOR144C, strain elg1, hits give low values 0.0585 | S. cerevisiae deletion strains, locus YOR184W, strain ser1, hits give low values 0.0845 | S. cerevisiae deletion strains, locus YOR231W, strain MKK1, hits give low values 0.105 | S. cerevisiae deletion strains, locus YOR265W, strain rbl2, hits give low values 0.0654 | S. cerevisiae deletion strains, locus YOR270C, strain vph1, hits give low values 0.0804 | S. cerevisiae deletion strains, locus YOR290C, strain snf2, hits give low values 0.062 | S. cerevisiae deletion strains, locus YOR316C, strain cot1, hits give low values 0.0632 | S. cerevisiae deletion strains, locus YPL051W, strain arl3, hits give low values 0.0645 | S. cerevisiae deletion strains, locus YPL055C, strain LGE1, hits give low values 0.0675 | S. cerevisiae deletion strains, locus YPL078C, strain atp4, hits give low values 0.0648 | S. cerevisiae deletion strains, locus YPL106C, strain sse1, hits give low values 0.0892 | S. cerevisiae deletion strains, locus YPL240C, strain hsp82, hits give low values 0.0586 | S. cerevisiae deletion strains, locus YPL241C, strain CIN2, hits give low values 0.0475 | S. cerevisiae deletion strains, locus YPL256C, strain CLN2, hits give low values 0.126 | S. cerevisiae deletion strains, locus YPR119W, strain clb2, hits give low values 0.0705 | S. cerevisiae deletion strains, locus YPR141C, strain kar3, hits give low values 0.0755 | S. cerevisiae deletion strains, locus YPR163C, strain tif3, hits give low values 0.074 | S. cerevisiae deletion strains, locus YPR167C, strain met16, hits give low values 0.0659 | S. cerevisiae deletion strains, strain wtn01, hits give low values 0.0707 | S. cerevisiae strains, strain wild type, hits give low values 0.0471

— PubChem BioAssay AID1159580 (chemical genetic matrix, 2015)
